Shown are actives, neighbours in structure and some others; about 3.7% of the full set was active somewhere.
tim10-1 inh – tim10-1 yeast growth inhibition; S. cerevisiae tim10-1 ts strain growth, BacTiter-Glo, 24 h; hit rate 2.2% among 330,000; inhibition, % at 20 µM;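 active = inhibition of at least 40%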;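 note: mutant grown at 25 °C; 0% = DMSO wells with yeast and 100% = wells holding no yeast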
TIM10 inh – inhibits growth of TIM10 yeast strain | S. cerevisiae TIM10 strain growth, BacTiter-Glo luminescence, 24 h | inhibition, % at 10 µM | hit rate 1.4% among 330,000 | AID 463195;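 active = inhibition of 40% or more at the single tested concentration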;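 note: wild-type TIM10 isogenic control strain grown at permissive 25 °C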
Rce1 inh – blocks yeast Ras-converting enzyme | Q03530 | yeast membranes, quenched prenylated peptide cleavage fluorescence | calls only | hit rate 0.27% among 290,000 | AID 2563;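 active = fall in fluorescence gain of 50% or more versus controls, with final raw signal at or below 3038400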;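 note: plate controls were neutral control wells for no effect and wells lacking membranes for full effect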
Target sequence (Q03530 whole entry, looked up): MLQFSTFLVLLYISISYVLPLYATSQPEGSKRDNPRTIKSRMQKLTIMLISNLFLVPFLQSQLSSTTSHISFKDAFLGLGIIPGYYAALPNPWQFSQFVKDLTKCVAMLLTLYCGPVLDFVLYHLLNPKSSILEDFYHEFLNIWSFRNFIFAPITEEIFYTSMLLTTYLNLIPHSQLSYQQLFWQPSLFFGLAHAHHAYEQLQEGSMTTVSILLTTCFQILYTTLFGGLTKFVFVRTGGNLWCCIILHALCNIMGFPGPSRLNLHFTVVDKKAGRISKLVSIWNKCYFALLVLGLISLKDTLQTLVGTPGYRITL
tim23-1 inh – tim23-1 yeast growth inhibition | S. cerevisiae tim23-1 growth, BacTiter-Glo luminescence, 24 h | inhibition, % at 20 µM | hit rate 1.3% among 330,000 | AID 463212;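 active = growth inhibition of the mutant yeast at or above 50%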;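 note: temperature-sensitive mutant grown at 25 °C; plate controls were DMSO-treated mutant yeast for no effect and medium wells lacking yeast for full effect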
PfHsp90 yeast 2 – growth inhibition of yeast expressing Plasmodium Hsp90; S. cerevisiae expressing PfHsp90, BacTiter-Glo ATP, 48 h; yeast lacking PDR1 and PDR3 efflux regulators; inhibition, % at 9.4 µM; hit rate 0.32% among 310,000; AID 504621;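 active = every replicate shows inhibition above about 80%, whatever the replicate mean, limit read from the data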;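 note: 0% = DMSO neutral controls and 100% = 20 µM radicicol positive controls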
tim10 confirm – confirmation of TIM10 yeast growth inhibitors; shares compounds with TIM10 inh; S. cerevisiae tim10 strain growth, BacTiter-Glo luminescence, 24 h; inhibition, % at 10 µM; hit rate 63% among 4,600; AID 463215;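 active = inhibition of yeast growth at or above a set limit in either of two replicates at 10 µM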;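 note: this counterscreen used the strain with wild-type TIM10; 0% = yeast with DMSO and 100% = medium wells lacking yeast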
* = called active by the depositor; i = inactive; . = not tested or not shown.

SMILES | tim10-1 inh | TIM10 inh | Rce1 inh | tim23-1 inh | PfHsp90 yeast 2 | tim10 confirm
COc1cc(CNCCc2ccccc2)ccc1OCc1ccc(Cl)nc1 | 2.4 | 55.4* | i | 6.7 | -0.4 | -3.8
CC(C)c1ccc(CN2CC(C(=O)O)CC2=O)cc1 (stereo not given) | 16.4 | -12.3 | i | 18.7 | -3.0 | .
O=C(NCc1ccncc1)c1ccc(S(=O)(=O)Nc2ccccc2)cc1 | -0.5 | -0.9 | i | 10.5 | . | .
CCN1C(=N)N(c2ccccc2)C(=O)C(CC)(CC)C1=O | . | . | . | . | -15.6 | .
Cn1c(=O)c(C(=O)NNC(=O)c2ccc(Br)cc2)c(O)c2ccccc21 | 21.9 | 63.6* | i | 1.4 | -1.5 | 58.7*
Cc1cccc(CSCCNC(=S)Nc2ccccc2)c1 | 35.2 | 47.5* | i | 44.5 | -12.0 | 28.4
Cc1c(Cl)cccc1NC(=O)CSc1nccn1C | 0.1 | 7.0 | i | 11.9 | -9.9 | .
Cc1cc(Cl)ccc1NC(=S)NCCCO | 15.1 | 10.4 | i | 9.9 | -10.1 | .
Cn1c(/C(C#N)=C/c2cccc(O)c2)nc2ccccc21 | 39.2 | 42.7* | i | 42.2 | 7.6 | 35.9*
CCn1c(SCC(=O)c2ccccc2)nc2sc3c(c2c1=O)CCN(C)C3 | 13.9 | 23.5 | i | 16.8 | 17.3 | .
CSc1nsc(SCC(=O)Nc2ccccc2C(N)=O)n1 | -6.3 | 13.2 | i | 1.6 | -4.8 | .
CCOc1ccc(NC(=O)c2nn(C)c(C(=O)Nc3ccc(OCC)cc3)c2[N+](=O)[O-])cc1 | -15.1 | 93.5* | i | -1.9 | -15.4 | -24.1
CC(C)OC(=O)c1sc2nc(-c3ccccc3)ccc2c1N | 33.7 | -1.1 | i | 19.1 | -28.3 | .
C=C1C(=O)O[C@H]2C[C@H]1[C@@H](OC(C)=O)C/C(C)=C/CC/C(C)=C\CC[C@]2(C)O | . | . | . | . | 20.8 | .
CN(CCc1ccccn1)S(=O)(=O)c1ccc(F)cc1 | -1.2 | -0.5 | i | 10.0 | 23.2 | .
COc1ccc2nc3sc(C(=O)NCCN4CCc5ccccc5C4)cc3cc2c1 | 30.7 | 75.5* | i | 38.6 | -7.3 | 80.0*
O=C(CNC(=O)C1COc2ccccc2O1)Nc1cc(Cl)ccc1Cl (stereo not given) | 22.7 | 15.9 | . | 34.9 | -9.7 | .
CCOC(=O)CSc1nnc(-c2ccoc2C)n1-c1ccc(OCC)cc1 | 37.4 | 45.4* | i | 25.1 | -0.5 | -4.7
CC(=O)Nc1ccc(NC(=O)c2nc(S(=O)(=O)Cc3ccccc3)ncc2Cl)cc1 | 0.2 | 5.2 | i | 12.4 | -21.1 | .
O=C(O)CN1C(=O)/C(=C\c2cn(CC(=O)N3CCOCC3)c3ccccc23)SC1=S | 19.7 | 4.4 | i | 17.1 | 30.0 | .
O=C(CCSc1nc(-c2ccco2)cc(C(F)(F)F)n1)N1CCN(c2ccccn2)CC1 | 35.9 | 40.3* | i | 32.8 | -1.7 | 32.2*
Cc1cccc(C)c1NC(=S)NC(=O)c1ccc(Br)o1 | 34.1 | 42.1* | i | 37.9 | -43.8 | 43.0*
C=CCOC(=O)C1=C[C@@H](c2ccc(C(F)(F)F)cc2)C[C@@H](OCc2ccc(CO)cc2)O1 | 17.2 | 26.3 | i | 32.3 | 50.5 | .
Cc1nc(N2CCN(C)CC2)c2c(C)c(C(=O)Nc3ccc(C)c(F)c3)sc2n1 | 8.3 | 2.9 | i | 19.6 | 8.7 | .
COc1cccc(C(c2c(C)[nH]n(-c3ccccc3)c2=O)c2c(C)[nH]n(-c3ccccc3)c2=O)c1O | 25.1 | 33.4 | i | 40.5 | -2.1 | .
SMILES | tim10-1 inh | TIM10 inh | Rce1 inh | tim23-1 inh | PfHsp90 yeast 2 | tim10 confirm
CN(C)S(=O)(=O)c1ccc(N2CCCC2)c(C(=O)NNC(=O)COc2cccc(F)c2)c1 | -17.1 | -1.7 | . | -1.4 | 14.5 | .
Cc1ccc(C(=O)OCC(=O)Nc2ccc(F)c(Cl)c2)o1 | 8.0 | 2.6 | . | 9.3 | -12.6 | .
O=C(COC(=O)C1(c2ccccc2F)CCCC1)NCc1cccs1 | 30.1 | 6.4 | i | 21.9 | 28.0 | .
CC(C)CNC(=S)NC(=O)c1ccc(Cl)cc1Cl | 39.0 | 54.6* | i | 17.6 | -20.6 | 52.1*
Cc1ccc(-c2nc3cc(NS(=O)(=O)c4ccc(C)cc4)ccc3o2)cc1 | 35.4 | 44.8* | i | 34.5 | -11.5 | 37.0*
COc1ccc(N2CCN(C(=O)c3ccc(CS(=O)(=O)c4ccc(OC)cc4)o3)CC2)cc1 | 16.3 | 7.9 | i | 4.6 | 30.8 | .
COc1ccc(-c2cc(-c3ccc(OC)cc3)nc(-c3ccc4c(c3)NC(=O)CO4)c2)cc1 | 20.5 | 40.9* | i | 18.3 | -9.0 | -3.9
Cc1oc(-c2cccs2)nc1CNC[C@H]1O[C@@H](n2cnc(C(N)=O)n2)[C@H](O)[C@@H]1O | . | . | . | . | 16.1 | .
C=CCNC(=S)N/N=C/c1ccc(C(F)(F)F)cc1 | 22.0 | 40.4* | i | 44.0 | -9.7 | 20.3
Oc1ccc(-c2c(-c3ccsc3)sc3ccccc23)cc1 | 30.1 | 48.3* | i | 40.8 | 107.0* | 61.4*
CC(=O)N[C@@H](C)c1nc2ccccc2n1CCNC(=O)[C@H]1CCCN1c1nc(CN2CCCCC2)cs1 | -10.8 | -10.8 | i | -3.2 | . | .
O=C(NC(=S)NCCC1=CCCCC1)c1cccnc1 | 39.2 | 54.1* | . | 42.8 | 3.6 | 48.3*
Cc1cccc2nc(-c3ccccc3)nc(N3CCC(O)(c4ccc(Cl)cc4)CC3)c12 | 35.9 | 42.7* | i | 36.1 | -18.7 | 54.5*
Cc1cc(C)cc(C(=O)NC(CC(N)=O)c2ccc(N3CCN(c4ccccc4)CC3)c([N+](=O)[O-])c2)c1 (stereo not given) | -0.8 | 48.6* | i | 5.7 | -9.8 | -5.4
CC(c1ccco1)N(C(=O)c1ccccc1NS(=O)(=O)c1ccc(Cl)cc1)c1ccccn1 (stereo not given) | 36.5 | 44.7* | i | 42.6 | -5.4 | 40.6*
CCn1c2ccccc2c2cc(CNCc3ccc(OC)cc3OC)ccc21 | 1.6 | 48.6* | i | 19.7 | 20.6 | 23.2
CCOc1ccc(C(=O)NCC(=O)NCC2CCCCC2)cc1OCC | 9.1 | 3.3 | i | 10.2 | -20.2 | .
CC1=NN(c2ccccc2)C(=O)/C1=C\C=C\c1ccccc1 | 28.5 | 54.1* | i | 42.4 | . | 38.1*
CC(=O)OC1CC(c2cc(C(C)(C)C)c(O)c(C(C)(C)C)c2)=NO1 (stereo not given) | 7.2 | -1.1 | i | 19.6 | -12.7 | .
CC12CCC(C(=O)NCc3ccc4c(c3)OCO4)(C(=O)C1=O)C2(C)C (stereo not given) | 34.5 | 41.3* | i | 26.7 | 7.2 | 1.1
Cc1scc(C(=O)N/N=C/c2ccc(OCC(C)C)cc2)c1C | 16.9 | 44.0* | i | 29.6 | -17.3 | 20.1
COc1ccc(/C=N/NC(=O)c2ccoc2C)cc1COc1ccc(Cl)cc1 | 36.6 | 50.6* | i | 24.8 | -26.8 | 5.0
Cc1cc(C(=O)CN2C(=O)C3CC=CCC3C2=O)c(C)n1-c1ccccc1 (stereo not given) | 26.4 | 43.0* | i | 39.0 | -38.6 | 7.2
O=C(NC1CCCC1)C(c1ccc(F)cc1)N(Cc1ccc(Cl)cc1)C(=O)CCl (stereo not given) | 32.2 | 42.1* | i | 45.9 | -33.4 | 43.0*
CC(=O)Cc1nsc(NC(=O)c2ccccc2Cl)n1 | 23.1 | 50.8* | i | 37.6 | 29.8 | -9.8

Screening data as filed in PubChem.
